PubChem BioAssay AID1963321 (National Center for Advancing Translational Sciences (NCATS), 2024)
Results filed as inconclusive are left out. The call rests on the fitted dose curve.

These compounds were tested against cAMP-dependent protein kinase catalytic subunit alpha (Homo sapiens) (UniProt P17612) (assay: Protein Kinase A (PKA-HiBiT) enzymatic inhibition screen - Functional assay). Settings: luminescence; series mostly up to 57.5 µM; activity change, negative = inhibition: at the top concentration.
In short: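 PKA-N-HiBiT enzyme (10 nM final) with 87.5 uM ATP preincubated 30 min at room temperature with compounds. Kemptide substrate then added for 3 h; residual ATP read by Kinase-Glo Plus luminescence, H-89 as positive control.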

Activity change, negative = inhibition, inactive:
S=C(NCc1ccc2c(c1)OCO2)N1CCN(c2ncnc3c2oc2ccccc23)CC1 8.32%, Cc1cc(F)ccc1-c1nc(NC(CO)CO)nc2c1ccc(=O)n2-c1c(F)cccc1F 9.07%, FC(F)(F)c1ccc(/C=C/c2nc(COc3ccc(CCCCn4ccnn4)cc3)co2)cc1 7.55%, CCNC(=O)Nc1ccc(-c2nc3c(c(N4CCOC[C@@H]4C)n2)CCN(c2ncccn2)C3)cc1 9.16%, CO[C@H]1/C=C/O[C@@]2(C)Oc3c(C)c(O)c4c(O)c(c(/C=N\N5CCN(C6CCCC6)CC5)c(O)c4c3C2=O)NC(=O)/C(C)=C\C=C\[C@H](C)[C@H](O)[C@@H](C)[C@@H](O)[C@@H](C)[C@H](OC(C)=O)[C@@H]1C 8.13%, Cc1cn(-c2cc(F)cc(NC(=O)c3ccc(C)c(Nc4nccc(-c5cccnc5)n4)c3)c2)cn1 8.94%, Cc1cc(F)ccc1-c1nc(NCCN=C(N)NC#N)nc2c1ccc(=O)n2-c1c(F)cccc1F 8.78%, CNC(=O)c1ccccc1Nc1nc(Nc2ccc(N3CCOCC3)cc2OC)ncc1Cl 8.92%, CCCS(=O)(=O)Nc1ccc(F)c(C(=O)c2c[nH]c3ncc(Cl)cc23)c1F 8.85%, COc1ccc(-n2c(C)c([N+](=O)[O-])c3ccc(O)cc32)cc1 8.85%, Cc1cccc(/C=N/Nc2cc(N3CCOCC3)nc(OCCc3ccccn3)n2)c1 8.7% [at 46 µM], O=C(NCCO)c1cccc(-c2cc(Nc3ccc(OC(F)(F)F)cc3)ncn2)c1 9.23%, NC(=O)c1cccc(-c2cc(Nc3ccc(OC(F)(F)F)cc3)ncn2)c1 7.55%, COc1cc2c(Oc3ccc(NC(=O)C4(C(=O)Nc5ccc(F)cc5)CC4)cc3F)ccnc2cc1OCCCN1CCOCC1 9.04%, Cc1sc2c(c1C)C(c1ccc(Cl)cc1)=N[C@@H](CC(=O)Nc1ccc(OCCOCCOCCOCCNc3cccc4c3C(=O)N(C3CCC(=O)NC3=O)C4=O)cc1)c1nnc(C)n1-2 (stereo partly specified) 8.8%, Cc1[nH]c(/C=C2\C(=O)Nc3ccc(S(=O)(=O)Cc4c(Cl)cccc4Cl)cc32)c(C)c1C(=O)N1CCC[C@@H]1CN1CCCC1 7.75%, Cn1ncc(NC(=O)c2nc(-c3c(F)cccc3F)sc2N)c1N1CC[C@@H](N)[C@H](F)CC1 8.62%, C=CC(=O)Nc1cccc(Oc2nc(Nc3ccc(N4CCN(C)CC4)cc3OC)ncc2Cl)c1 8.93%, CCCCNc1ncc2c(-c3ccc(S(=O)(=O)N4CCOCC4)cc3)nn(C3CCC(O)CC3)c2n1 (stereo unspecified) 8.94%, COc1cc(N2CCOCC2)ccc1Nc1ncc(Cl)c(Nc2ccccc2NS(C)(=O)=O)n1 -15.9%, COc1cc2c(cc1OC)-c1[nH]nc(Nc3cccc(F)c3)c1C2 9.15%, CC[C@@](C)(Nc1ccnc(-c2c[nH]c3ncccc23)n1)C(=O)NCC(F)(F)F -2.08%, C[C@@H](NC(=O)c1ncnc(N)c1Cl)c1ncc(C(=O)Nc2cc(C(F)(F)F)c(Cl)cn2)s1 9%, CCN1CCN(Cc2ccc(NC(=O)c3ccc(C)c(NC(=O)c4cncc(-c5cccs5)c4)c3)cc2C(F)(F)F)CC1 7.5%, Cc1cc(C)c(/C=C2\C(=O)Nc3ccccc32)[nH]1 8.87%, O=C(NOCC(O)CO)c1cc(Br)c(F)c(F)c1Nc1ccc(I)cc1F (stereo unspecified) 8.81%, CN1CCN(CCOc2cc(OC3CCOCC3)c3c(Nc4c(Cl)ccc5c4OCO5)ncnc3c2)CC1 7.41%, Cc1ncc(NC(=O)c2ccc(CN3CCN(C)CC3)c(C(F)(F)F)c2)cc1Nc1nccc(-c2cccnc2)n1 8.99%, CN1CCN(C2CCC(n3cc(-c4ccc(Oc5ccccc5)cc4)c4c(N)ncnc43)CC2)CC1 (stereo unspecified) 8.56%, Cc1[nH]nc2ncc(C(=O)N3CCC[C@H]3c3ccc(Cl)cc3)cc12 8.86%, C=CC(=O)Nc1cc2c(Nc3ccc(F)c(Cl)c3)ncnc2cc1OCCCN1CCOCC1 9.13%, CN1CCN(c2ccc(Nc3ncc4cc(C#N)c(=O)n(C5CCCC5)c4n3)cc2)CC1 8.73%, Cc1cc(Nc2ncc3cc(-c4c(Cl)cccc4Cl)c(=O)n(C)c3n2)ccc1F 9.03%, COc1cc(N2CCC(N3CCN(C)CC3)CC2)ccc1Nc1ncc(Cl)c(Nc2ccccc2P(C)(C)=O)n1 7.47%, Nc1nc(NCCNc2ncc(-n3ccnc3)c(-c3ccc(Cl)cc3Cl)n2)ccc1[N+](=O)[O-] 8.87%, Cc1ccc(-n2nc(C(C)(C)C)cc2NC(=O)NCc2cc(F)ccc2Oc2ccc3c(cnn3CCO)c2)cc1 9.17%
